{"source": "PubChem BioAssay (NCATS)", "note": "The source made the active and inactive calls. Where a call stands in place of a potency, no number is given. Calls come from the whole dose curve; as a rule, active = well fitted inhibition curve with a large enough effect; inconclusive = small, poorly fitted or top-dose-only effect; inactive = flat fitted curve, though single readings scatter.", "data": [{"molecular_target": "Luciferin 4-monooxygenase (Photinus pyralis) (UniProt P08659)", "test": "Primary firefly luciferase (FLuc) qHTS assay for identification of artifact compounds. (AID 1845220); note: nearly all actives have a fitted effect of over 60% in size", "conditions": "purified firefly luciferase, luminescence, 5 min; series mostly up to 54.1 µM", "excerpt": "PI: Alexander Tropsha Ph.D.\nUNC Eshelman School of Pharmacy\nUniversity of North Carolina, Chapel Hill, North Carolina\nHits from high-throughput screening (HTS) of chemical libraries are often false positives due to their interference with the assay detection technology. In response to this problem, we generated the largest publicly available library of chemical liabilities and developed a free webtool to predict HTS artifacts, both of which are described herein. More specifically, we generated, curated, and integrated HTS datasets for thiol reactivity, redox activity, and luciferase (firefly and nano) activity. Using these curated datasets, we developed and validated several Quantitative Structure-Interference Relationship (QSIR) models to predict nuisance behavior. […] These models were employed for virtual profiling of the National Center for Advancing Translational Science's (NCATS) in-house library, and 256 compounds for each assay were selected for the experimental validation of nuisance behavior. The BA for these external predictions ranged from 58 to 78% for compounds within the applicability domains of the models. […] The models developed in this study, along with aggregation models previously developed by our group (SCAM Detective) were implemented in \"Liability Predictor,\" an online tool which may be used as part of chemical library design or for triaging HTS hits. Both the models and the curated datasets are publicly available at https://liability.mml.unc.edu/.\nSEQUENCE No. (e.g., 1, 2, 3, etc.); […] (e.g., Cells, Incubation, Reagent, etc.); VALUE; DESCRIPTION.\n1; Reagent; 3 uL; Luciferase substrate mixture.\n2; Compounds and control; 16 nL; Kalypsis pin tool (Wako USA) equipped with a 1536-well pin head.\n4; Reagent; 1 uL; Luciferase enzyme.\n6; Detection; Luminescence, ViewLux microplate reader.\nNOTES (numbers refer to Sequence numbers above)\n1. 3 uL of luciferase substrate mixture containing D-luciferin and ATP (final concentrations of 10 uM and 10 uM, respectively) in assay buffer (10 mM Mg-acetate, 0.01% Tween-20, 0.05% bovine serum albumin, 50 mM Tris acetate, pH 7.6) was dispensed into all wells of a 1536-well assay plate (solid-bottom white plate; Greiner Bio One, Monroe, NC).\n2. A Wako Pin-tool (Wako Automation, Richmond, VA) was used to transfer 16 nL of compounds (consisting of 7-plates in qHTS format, final concentration range 18.3 nM to 114 uM) or control PTC124 (final concentration range 1.22 nM to 40 uM).\n3. 15 min. incubation at room temperature protected from light.\n4. 1 uL of luciferase enzyme (final concentration 10 nM, Photinus pyralis luciferase) or buffer was dispensed for a final assay volume of 4 uL.\n5. Plates were centrifuged (121xg, 15 seconds) and incubated for 5 minutes.\n6. Samples were read for luminescence on a ViewLux CCD imager (PerkinElmer). Data were normalized to no-enzyme (0% activity) and no-inhibitor (DMSO; 100%) controls and the resulting percent inhibition data were fitted to a 4-parameter Hill equation using NCATS in-house software.", "values": [{"smiles": "O=C(/C=C/c1ccc(O)cc1)OC[C@H]1O[C@@H](OC(=O)/C=C/c2ccccc2)[C@H](O)[C@@H](O)[C@@H]1O", "Potency": "inactive"}, {"smiles": "CNC(=O)[C@H]1O[C@@H](n2cnc3c(NCc4ccc(N)c(I)c4)ncnc32)[C@H](O)[C@@H]1O", "outcome": "inactive [at 11.6 µM]"}, {"smiles": "O=C(O)c1cc(O[C@@H]2O[C@H](CO[C@@H]3OC[C@@H](O)[C@H](O)[C@H]3O)[C@@H](O)[C@H](O)[C@H]2O)c2ccccc2c1O", "Potency": "inactive"}, {"smiles": "CC(/C=C/C1(O)C(C)(C)CC(O)CC1(C)O)OC1OC(CO)C(O)C(O)C1O", "note": "(stereo not given)", "Potency": "inactive"}, {"smiles": "O=C(O)C[C@H](O)C[C@H](O)/C=C/c1c(C2CC2)nc2ccccc2c1-c1ccc(F)cc1", "Potency": "inactive"}, {"smiles": "COC1CCCC/C(C)=C/C2C=C(C)C(C)C3C(CC(C)C)NC(=O)C23C(=O)C1", "note": "(stereo not given)", "Potency": "inactive"}, {"smiles": "CC1CC(O)C2(C)C(C(=O)O)=CCCC2C1(C)CCc1ccoc1", "note": "(stereo not given)", "Potency": "inactive"}, {"smiles": "C=C1C[C@]23C[C@H]1CC[C@H]2[C@]1(C)CCC[C@@]2(CO)C(=O)O[C@H]([C@H]21)[C@@H]3O", "Potency": "inactive"}, {"smiles": "CC(C)(O)/C=C1/C(=O)C(C)(C)C(=O)C(C)(C)C1(O)O[C@@H]1O[C@H](COC(=O)c2cc(O)c(O)c(O)c2)[C@@H](O)[C@H](O)[C@H]1O", "note": "(stereo not given in full)", "Potency": "inactive"}, {"smiles": "C[C@@H]1O[C@@H](O[C@@H]2[C@@H](O)[C@H](O[C@@H]3[C@@H](O)[C@@H](O)[C@H](O[C@H]4[C@H](OC(=O)[C@]56CCC(C)(C)C[C@H]5C5=CCC7[C@@]8(C)C[C@H](O)[C@H](O[C@@H]9O[C@H](C(=O)O)[C@@H](O)[C@H](O)[C@H]9O)[C@@](C)(CO)C8[C@H](O)C[C@@]7(C)[C@]5(C)CC6)OC[C@H](O)[C@@H]4O)O[C@H]3C)OC[C@H]2O)[C@H](O)[C@H](O)[C@H]1O", "note": "(stereo not given in full)", "outcome": "inactive [at 11.6 µM]"}, {"smiles": "NCCOCCOCCNC(=O)Cc1ccc(Nc2nc(NCc3ccc(F)cc3)nc(NCC3CCCCC3)n2)cc1", "Potency": "inactive"}, {"smiles": "COc1cc(N2CCC(N(C)C)CC2)ccc1Nc1ncc(Cl)c(Nc2ccccc2P(C)(C)=O)n1", "Potency": "inactive"}, {"smiles": "CCn1cc(C2=NOC(C(=O)Nc3c(C)n(C)n(-c4ccccc4)c3=O)C2)c(C)n1", "note": "(stereo not given)", "Potency": "inactive"}, {"smiles": "O=C(Nc1cccnn1)N1CCC(=Cc2cccc(Oc3ccc(C(F)(F)F)cn3)c2)CC1", "Potency": "inactive"}, {"smiles": "COC(=O)[C@@]1(C)CC[C@]2(C(=O)O[C@@H]3O[C@H](CO)[C@@H](O)[C@H](O)[C@H]3O)CC[C@]3(C)C(=CCC4[C@@]5(C)CC[C@H](O[C@@H]6O[C@H](C(=O)O)[C@@H](O)[C@H](O)[C@H]6O)C(C)(C)C5CC[C@]43C)[C@@H]2C1", "note": "(stereo not given in full)", "activity change, negative = inhibition": "-8.19% [at 11.6 µM] (inactive)"}, {"smiles": "C=C1CC[C@@H]2[C@](C)(CO[C@@H]3O[C@H](CO)[C@@H](O)[C@H](O)[C@H]3O)CCC[C@@]2(C)[C@@H]1CCC1=CCOC1=O", "Potency": "inactive"}, {"smiles": "CC(=O)OC1C(O)CC(O[C@@H]2O[C@H](CO)[C@@H](O)[C@H](O)[C@H]2O)C2CCC3C(=O)OC(c4ccoc4)CC3(C)C21", "note": "(stereo not given in full)", "Potency": "inactive"}, {"smiles": "CC(=O)OC(CSC1CCC(=O)OC(C)CCC(=O)C1)C(=O)O", "note": "(stereo not given)", "Potency": "inactive"}, {"smiles": "CCNC(=O)[C@@H]1CCCN1C(=O)[C@H](CCCN=C(N)N)NC(=O)[C@H](CC(C)C)NC(=O)[C@@H](C)NC(=O)[C@H](Cc1ccc(O)cc1)NC(=O)[C@H](CO)NC(=O)[C@H](Cc1c[nH]c2ccccc12)NC(=O)[C@H](Cc1cnc[nH]1)NC(=O)[C@@H]1CCC(=O)N1", "Potency": "inactive"}, {"smiles": "C=C[C@H]1[C@H](O[C@@H]2O[C@H](CO)[C@@H](O)[C@H](O)[C@H]2O)OC=C(C(=O)OC)[C@H]1C[C@@H]1N[C@H](C(=O)O)Cc2c1[nH]c1ccccc21", "Potency": "inactive"}, {"smiles": "C=C(C)C(=O)O[C@H]1C[C@@](C)(OC(C)=O)[C@@]2(O)CC[C@@](C)(O)[C@H](OC(C)=O)[C@@]23OC(=O)C(COC)=C13", "Potency": "inactive"}, {"smiles": "Cc1[nH]cnc1C1CCN(c2nc3cccc4c3n2CCC4=O)CC1", "Potency": "inactive"}, {"smiles": "CO[C@H]1C=C2C(CC[C@H](O[C@@H]3O[C@H](CO)[C@@H](O)[C@@H](O)[C@H]3O)C2(C)C)[C@]2(C)CC[C@]3(C)C([C@H](C)C(O)C(C=C(C)C)O[C@@H]4O[C@H](CO)[C@@H](O)[C@@H](O)[C@H]4O)CC[C@@]3(C)C12", "note": "(stereo not given in full)", "activity change, negative = inhibition": "1.78% [at 11.6 µM] (inactive)"}, {"smiles": "CN[C@@H]1[C@@H](O)[C@@H](O[C@@H]2[C@@H](O)[C@H](O[C@H]3O[C@H](CN)[C@@H](O)[C@H](O)[C@H]3O)[C@@H](N)C[C@H]2NC(=O)[C@@H](O)CN)OC[C@]1(C)O", "Potency": "inactive"}, {"smiles": "CC1=CC[C@]2(C(=O)O[C@@H]3O[C@H](CO[C@@H]4O[C@H](CO)[C@@H](O[C@@H]5O[C@@H](C)[C@H](O)[C@@H](O)[C@H]5O)[C@H](O)[C@H]4O)[C@@H](O)[C@H](O)[C@H]3O)CC[C@]3(C)C(CCC4[C@@]5(C)C[C@@H](O)[C@H](O)[C@@](C)(CO)C5CC[C@]43C)C2C1C", "note": "(stereo not given in full)", "activity change, negative = inhibition": "0.527% [at 11.6 µM] (inactive)"}, {"smiles": "C[C@H]1[C@H](C)CC[C@]2(C(=O)O)CC[C@]3(C(=O)O)C(=CCC4[C@@]5(C)CC[C@H](O[C@@H]6O[C@H](C)[C@@H](O)[C@H](O)[C@H]6O)C(C)(C)C5CC[C@]43C)[C@H]12", "note": "(stereo not given in full)", "Potency": "inactive"}, {"smiles": "COc1cc(C(C)=O)ccc1O[C@@H]1O[C@H](CO[C@@H]2O[C@@H](C)[C@H](O)[C@@H](O)[C@H]2O)[C@@H](O)[C@H](O)[C@H]1O", "Potency": "inactive"}, {"smiles": "COc1ccc(/C=C/C(=O)O[C@@H]2[C@@H](OC(C)=O)[C@@H](OC(C)=O)[C@H](O[C@H]3[C@@H]4C=CO[C@@H](O[C@@H]5O[C@H](CO)[C@@H](O)[C@H](O)[C@H]5O)[C@@H]4[C@@]4(CO)O[C@@H]34)O[C@H]2C)cc1O", "Potency": "inactive"}, {"smiles": "Cc1cc(O)c(C(C)C)cc1O[C@@H]1O[C@H](CO)[C@@H](O)[C@H](O)[C@H]1O", "Potency": "inactive"}, {"smiles": "OC[C@H]1O[C@@H](OCCc2ccc(O)cc2)[C@H](O)[C@@H](O)[C@@H]1O", "Potency": "inactive"}, {"smiles": "C=C1CC[C@H]2[C@@](C)(CCC[C@@]2(C)C(=O)O)[C@@H]1CCC(C)CCO", "note": "(stereo not given in full)", "Potency": "inactive"}, {"smiles": "C=C1C(=O)OC2/C=C(\\C)CC/C=C(\\C(=O)O)CC/C=C(\\C)CCC12", "note": "(stereo not given)", "Potency": "inactive"}, {"smiles": "O=C(O[C@H]1[C@@H]2C=CO[C@@H](O[C@@H]3O[C@H](CO)[C@@H](O)[C@H](O)[C@H]3O)[C@@H]2[C@@]2(CO)O[C@@H]12)c1ccc(O)cc1", "Potency": "inactive"}, {"smiles": "C=C1CCC2C(OC(=O)C2(O)COC(C)=O)C2C(=C)C(O)CC12", "note": "(stereo not given)", "Potency": "inactive"}, {"smiles": "COc1cc(C2c3cc(O)c(OC)cc3CC(CO)C2CO)ccc1O", "note": "(stereo not given)", "Potency": "inactive"}, {"smiles": "CCOC(=O)[C@H](CCc1ccccc1)N[C@@H](C)C(=O)N1C2CCCCC2C[C@H]1C(=O)O", "note": "(stereo not given in full)", "Potency": "inactive"}, {"smiles": "CCC1CC2C(C)=CC3CCCCC3C2(C)C2(OC(=O)C(C)(O)OC2=O)O1", "note": "(stereo not given)", "Potency": "inactive"}, {"smiles": "COc1cc(/C=C/C(=O)OC2CC(OC(C)=O)C(OC(C)=O)C3C2CCC2C(=O)OC(c4ccoc4)CC23C)ccc1O[C@@H]1O[C@H](CO)[C@@H](O)[C@H](O)[C@H]1O", "note": "(stereo not given in full)", "Potency": "inactive"}, {"smiles": "CC(=O)C1CCC2(C)C3=C(CCC12C)C1(C)CCC(=O)C(C)(C)C1CC3", "note": "(stereo not given)", "Potency": "inactive"}, {"smiles": "COC(=O)C[C@@H]1C(C(=O)O)=CO[C@@H](O[C@@H]2O[C@H](CO)[C@@H](O)[C@H](O)[C@H]2O)/C1=C\\COC(=O)/C=C\\c1ccccc1", "Potency": "inactive"}]}]}
